Assay results taken from PubChem BioAssay (EPA / NIEHS).
Records with an inconclusive call do not appear. Calls of active or inactive are those of the source. The calls were made as follows, unless noted: active = hit-call score of the fitted dose curve at least 0.9, where 1 is the maximum; inactive = score below 0.9.

Legend:
[1] = CCTE_Harrill_HTTr_CellCount_MCF7: CCTE's Cell Proliferation Assessment for the High-Throughput Transcriptomics (HTTr) Platform, Harrill Lab (AID 2284012; active = hit-call score of the fitted dose curve at least 0.9, where 1 is the maximum;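 also: cells exposed to compound for six hours; intended direction is loss of nuclei count meaning fewer cells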)
In short: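 Cell count from high-content imaging of Hoechst-labeled nuclei serves as viability/growth readout. Chemicals were applied to MCF-7 cells in eight concentrations for six hours, with fitting in both directions relative to DMSO.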

[2] = CCTE_Shafer_MEA_acute_burst_number: CCTE's Neural Acute Assay for Single-Electrode Bursts, Shafer Lab (AID 2284013)
In short: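 Primary rat cortical neurons on 16-electrode MEA wells, DIV 13 or 15, exposed to compound (0.03-40 uM; ≥3 wells); 40-min recordings at 37 C before and after treatment. Burst count expressed as percent change from baseline, DMSO as negative control.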

[3] = CCTE_Shafer_MEA_acute_burst_duration_mean: CCTE's Neural Acute Assay for Mean Burst Duration, Shafer Lab (AID 2284014);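 also: hits are decreases in mean burst duration relative to DMSO controls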
In short: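 Mean burst duration was compared between a 40 min baseline and a 40 min recording in the presence of compound (0.03-40 uM, 37 C), giving percent change per well. Cultures were rat cortical neurons at DIV 13 or 15; wells needed ≥10 active electrodes.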

[4] = CCTE_Shafer_MEA_acute_interburst_interval_mean: CCTE's Neural Acute Assay for Mean Interburst Interval, Shafer Lab (AID 2284016);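 also: percent change of mean interburst interval versus each well's own pre-dose baseline; curves fitted for decrease in interburst interval relative to DMSO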
In short: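 Percent change in mean single-electrode interburst interval was calculated per well from 40 min recordings before and after compound (0.03-40 uM). Recordings were made at 37 C on rat cortical cultures at DIV 13 or 15, with spikes detected at 8x rms threshold.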

[5] = CCTE_Shafer_MEA_acute_burst_percentage_std: CCTE's Neural Acute Assay for Standard Deviation of Burst Percentage, Shafer Lab (AID 2284018);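 also: fitted in the negative direction so actives lower burst percentage SD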
In short: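 Value is percent change from baseline in the across-electrode SD of spikes-in-bursts percentage, wells with >/= 10 active electrodes. Acute 40-min exposure to 0.03-40 uM on DIV 13 or 15 rat cortical cultures, recorded at 37 C after 40-min baseline.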

[6] = CCTE_Shafer_MEA_acute_per_network_burst_spike_number_mean: CCTE's Neural Acute Assay for Average Number of Spikes in a Network Burst, Shafer Lab (AID 2284019);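 as to AC50: curve fitted for loss of signal so actives reduce spikes per network burst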
In short: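 Percent change from baseline in mean spikes per network burst, spikes detected at 8x rms noise. Each compound at 0.03-40 uM in at least three wells of rat cortical cultures, recorded 40 min before and 40 min during exposure.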

[7] = CCTE_Shafer_MEA_acute_per_network_burst_spike_number_std: CCTE's Neural Acute Assay for Standard Deviation of Number of Spikes in a Network Burst, Shafer Lab (AID 2284020);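 also: fitted for decrease in spike-number SD versus DMSO so actives lower it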
In short: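 Endpoint: percent change from 40 min baseline in standard deviation of spikes per network burst, after 40 min compound exposure (0.03-40 uM, 37 C). Cortical rat neurons on MEA at DIV 13 or 15; spikes detected at 8x rms noise, 300-5000 Hz band-pass.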

[8] = CCTE_Shafer_MEA_acute_network_burst_percentage: CCTE's Neural Acute Assay for Percentage of Network Bursts, Shafer Lab (AID 2284022);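 also: curves fitted for loss so actives lower network burst percentage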
In short: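 Primary rat cortical neurons on 16-electrode MEA wells, treated on DIV 13 or 15 with compound (0.03-40 uM); 40-min baseline and 40-min post-exposure recordings at 37 C. Value is percent change in spikes within network bursts versus baseline, DMSO negative control.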

[9] = CCTE_Shafer_MEA_acute_cross_correlation_HWHM: CCTE's Neural Acute Assay for Cross Correlation at Half Width at Half Maximum, Shafer Lab (AID 2284026);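 also: percent change per well from pre-dose baseline in spike cross-correlogram half width; hits are a decrease in cross-correlogram half width relative to DMSO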;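 as to outcome: spontaneous network firing of rat primary cortical neurons on multiwell microelectrode arrays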
In short: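 Primary rat cortical neurons on 16-electrode MEA wells; 40-min baseline on DIV 13 or 15, then 40-min recording with compound (0.03-40 uM) at 37 C. HWHM of spike cross-correlogram expressed as percent change from baseline per well, DMSO reference.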

[10] = target: Estrogen receptor (Homo sapiens) (UniProt P03372); assay: CCTE_Deisenroth_AIME_384WELL_LUC_Active: CCTE's 384-well Estrogen Receptor Transactivation Assay with AIME metabolic competence (ERTA luciferase; metabolism positive), Deisenroth Lab (AID 2284030; active = hit-call score of the fitted dose curve at least 0.9, where 1 is the maximum)
Estrogen receptor (Homo sapiens), sequence (P03372 whole entry, looked up): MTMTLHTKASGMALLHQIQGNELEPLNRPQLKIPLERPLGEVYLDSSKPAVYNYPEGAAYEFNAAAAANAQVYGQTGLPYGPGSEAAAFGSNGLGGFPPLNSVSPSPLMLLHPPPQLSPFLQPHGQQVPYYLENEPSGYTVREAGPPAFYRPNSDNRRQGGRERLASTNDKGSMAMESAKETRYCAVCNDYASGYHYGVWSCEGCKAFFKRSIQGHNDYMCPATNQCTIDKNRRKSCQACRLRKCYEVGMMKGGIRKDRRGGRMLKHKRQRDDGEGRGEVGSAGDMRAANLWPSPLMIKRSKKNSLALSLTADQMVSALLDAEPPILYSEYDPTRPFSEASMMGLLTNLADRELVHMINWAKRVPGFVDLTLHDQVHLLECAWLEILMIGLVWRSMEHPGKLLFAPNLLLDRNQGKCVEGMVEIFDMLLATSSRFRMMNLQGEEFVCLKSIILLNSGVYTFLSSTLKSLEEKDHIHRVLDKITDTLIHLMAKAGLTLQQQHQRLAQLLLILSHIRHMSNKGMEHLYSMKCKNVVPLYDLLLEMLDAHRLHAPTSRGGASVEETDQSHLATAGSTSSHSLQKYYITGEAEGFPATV
In short: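 Test chemicals (10-point series, 0.002 - 200 uM) were preincubated 2 hours with alginate-immobilized phenobarbital/beta-naphthoflavone-induced male Sprague Dawley rat liver S9; conditioned medium then went onto VM7Luc4E2 breast cells for 24 hour. Luciferase gain-of-signal fitted relative to 17beta-estradiol.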

In the case of `O=C(Cc1ccccc1)OCCc1ccccc1`, the outcome [1] is reported as “inactive”, the outcome [2] is reported as “inactive” and the outcome [3] is reported as “inactive”. The outcome [4] was “inactive”, the outcome [5] was “inactive” and the outcome [6] was “inactive”. For the same compound, the outcome [7] was “inactive”, the outcome [8] was “inactive” and the outcome [9] was “inactive”.
For `CNC(=O)CSP(=O)(OC)OC`, the outcome [1] was “inactive”.
In the case of `CNC(=O)O/N=C/C(C)(C)S(C)(=O)=O`, the outcome [1] is reported as “inactive” and the outcome [10] is reported as “inactive”.
In the case of `CCCCCCCCCCCCc1cccc(S(=O)(=O)O)c1`, the outcome [2] is reported as “inactive”, the outcome [3] is reported as “inactive” and the outcome [4] is reported as “inactive”. For the same compound, the outcome [5] was “inactive”, the outcome [6] was “inactive” and the outcome [7] was “inactive”. For the same compound, the outcome [8] was “inactive” and the outcome [9] was “inactive”.
With `CS(=O)(=O)c1ccc(C(=O)C2C(=O)CCCC2=O)c(Cl)c1COCC(F)(F)F` the outcome [1] was “inactive”, the outcome [2] was “inactive” and the outcome [3] was “inactive”. For the same compound, the outcome [4] was “inactive”, the outcome [5] was “inactive” and the outcome [6] was “inactive”. For the same compound, the outcome [7] was “inactive”, the outcome [8] was “inactive” and the outcome [9] was “inactive”.
With `N#Cc1cccnc1` the outcome [2] was “inactive”, the outcome [3] was “inactive” and the outcome [4] was “inactive”. For the same compound, the outcome [5] was “inactive”, the outcome [6] was “inactive” and the outcome [7] was “inactive”. The outcome [8] was “inactive”, the outcome [9] was “inactive” and the outcome [10] was “inactive”.
In the case of `O=CCCl`, the outcome [1] is reported as “inactive”.
For `CC(C)[C@@H](Nc1ccc(C(F)(F)F)cc1Cl)C(=O)OC(C#N)c1cccc(Oc2ccccc2)c1` (stereo not given in full), the outcome [2] was “inactive”, the AC50 [3] was 0.841 µM (active) and the AC50 [4] was 2.12 µM (active). For the same compound, the AC50 [5] was 1.28 µM (active), the AC50 [6] was 0.415 µM (active) and the AC50 [7] was 0.289 µM (active). For the same compound, the AC50 [8] was 0.564 µM (active) and the outcome [9] was “inactive”.
With `Oc1cc(Cl)c(Cl)cc1Cl` the outcome [1] was “inactive”, the outcome [2] was “inactive” and the outcome [3] was “inactive”. The outcome [4] was “inactive”, the AC50 [5] was 32.6 µM (active) and the outcome [6] was “inactive”. For the same compound, the outcome [7] was “inactive”, the outcome [8] was “inactive” and the AC50 [9] was 30.2 µM (active).
In the case of `CCN(CCO)CCO`, the outcome [10] is reported as “inactive”.
With `O=[N+]([O-])c1ccccc1O` the outcome [1] was “inactive”.
With `CC1(C)[C@H](C(=O)O[C@H](C#N)c2cccc(Oc3ccccc3)c2)[C@@H]1/C=C(\Cl)C(F)(F)F` the outcome [1] was “inactive”, the outcome [2] was “inactive” and the AC50 [3] was 0.761 µM (active). For the same compound, the AC50 [4] was 1.29 µM (active), the outcome [5] was “inactive” and the AC50 [6] was 0.553 µM (active). The AC50 [7] was 0.427 µM (active), the AC50 [8] was 0.551 µM (active) and the AC50 [9] was 23.7 µM (active).
With `CC(C)(C)c1ccccc1O` the outcome [1] was “inactive”, the outcome [2] was “inactive” and the outcome [3] was “inactive”. For the same compound, the outcome [4] was “inactive”, the AC50 [5] was 31.8 µM (active) and the outcome [6] was “inactive”. For the same compound, the outcome [7] was “inactive”, the outcome [8] was “inactive” and the AC50 [9] was 20 µM (active).
For `Oc1ccc(Cc2ccc(O)cc2)cc1`, the outcome [1] was “inactive”, the AC50 [2] was 0.003 µM (active) and the outcome [3] was “inactive”. For the same compound, the outcome [4] was “inactive”, the outcome [5] was “inactive” and the outcome [6] was “inactive”. The outcome [7] was “inactive”, the outcome [8] was “inactive” and the outcome [9] was “inactive”.
For `Cc1cc(SCc2sc(-c3ccc(C(F)(F)F)c(F)c3)nc2C)ccc1OCC(=O)O`, the outcome [1] was “inactive”.
With `Cc1cc(C(F)(C(F)(F)F)C(F)(F)F)ccc1NC(=O)c1cccc(I)c1C(=O)NC(C)(C)CS(C)(=O)=O` the AC50 [2] was 1.39 µM (active), the outcome [3] was “inactive” and the outcome [4] was “inactive”. The outcome [5] was “inactive”, the AC50 [6] was 5.87 µM (active) and the outcome [7] was “inactive”. The outcome [8] was “inactive” and the AC50 [9] was 4.61 µM (active).
For `CN(C)C(=S)S`, the outcome [2] was “inactive”, the outcome [3] was “inactive” and the outcome [4] was “inactive”. The outcome [5] was “inactive”, the outcome [6] was “inactive” and the outcome [7] was “inactive”. For the same compound, the outcome [8] was “inactive” and the outcome [9] was “inactive”.
For `CCCCOC(=O)COC(=O)c1ccccc1C(=O)OCCCC`, the outcome [1] was “inactive”, the AC50 [2] was 0.0105 µM (active) and the outcome [3] was “inactive”. The outcome [4] was “inactive”, the outcome [5] was “inactive” and the outcome [6] was “inactive”. For the same compound, the outcome [7] was “inactive”, the outcome [8] was “inactive” and the outcome [9] was “inactive”.
With `Clc1cccc(Cl)c1Cl` the outcome [1] was “inactive”, the outcome [2] was “inactive” and the outcome [3] was “inactive”. For the same compound, the outcome [4] was “inactive”, the outcome [5] was “inactive” and the outcome [6] was “inactive”. For the same compound, the outcome [7] was “inactive”, the outcome [8] was “inactive” and the outcome [9] was “inactive”.
In the case of `CCOc1ccc(N)cc1`, the outcome [10] is reported as “inactive”.
With `OCCCCO` the outcome [2] was “inactive”, the outcome [3] was “inactive” and the outcome [4] was “inactive”. The outcome [5] was “inactive”, the outcome [6] was “inactive” and the outcome [7] was “inactive”. For the same compound, the outcome [8] was “inactive” and the outcome [9] was “inactive”.
With `OC[C@@H](O)[C@H]1O[C@@H]2O[C@H](C(Cl)(Cl)Cl)O[C@@H]2[C@H]1O` the outcome [1] was “inactive”.
With `O=C1C[C@@H]2OCC=C3CN4CC[C@]56c7ccccc7N1[C@H]5[C@H]2[C@H]3C[C@H]46` the outcome [1] was “inactive”.
With `N#CCC#N` the outcome [1] was “inactive” and the outcome [10] was “inactive”.
For `C1CCC(C2CCCCC2)CC1`, the outcome [1] was “inactive”.
For `CC(O)(CS(=O)(=O)c1ccc(F)cc1)C(=O)Nc1ccc(C#N)c(C(F)(F)F)c1` (stereo not given), the outcome [1] was “inactive”.
With `Cc1cc(Cl)ccc1OC(C)C(=O)O` (stereo not given) the outcome [10] was “inactive”.
In the case of `Cc1cccc(C)c1NC(=O)CN1CCCC1=O`, the outcome [1] is reported as “inactive”.
With `C[CH2][Hg][S]c1ccccc1C(=O)O` the AC50 [1] was 50 µM (active).
In the case of `O=C(O)COc1ccc(Cl)cc1`, the outcome [1] is reported as “inactive” and the outcome [10] is reported as “inactive”.
With `CCOCn1c(-c2ccc(Cl)cc2)c(C#N)c(Br)c1C(F)(F)F` the outcome [1] was “inactive”.
In the case of `O=[N+]([O-])c1cccc2ccccc12`, the outcome [1] is reported as “inactive”.
For `Cc1ccccc1OP(=O)(Oc1ccccc1C)Oc1ccccc1C`, the outcome [2] was “inactive”, the AC50 [3] was 21.7 µM (active) and the AC50 [4] was 23.5 µM (active). The AC50 [5] was 24.2 µM (active), the outcome [6] was “inactive” and the outcome [7] was “inactive”. For the same compound, the outcome [8] was “inactive” and the AC50 [9] was 23.1 µM (active).
